PubChem BioAssay (NCI)
The panel holds about 83,000 compounds, 20% with a hit somewhere; the sample as a whole holds those more often.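 Cell lines were cultured in 96-well plates, exposed to a single compound concentration, and assessed for percent growth 48 hours later.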 The source made the active and inactive calls. Rule for the calls: active = growth percent below 10; inactive = the rest.

Legend:
Test in all cases: NCI-60 one-dose screen, 48 h (100 = growth as untreated, 0 = no growth, -100 = all killed)
Details in all cases: 10 µM unless noted
SR leukemia = tested on: SR leukemia
RPMI-8226 leukemia = tested on: RPMI-8226 leukemia
OVCAR-8 ovarian = tested on: OVCAR-8 ovarian
OVCAR-5 ovarian = tested on: OVCAR-5 ovarian
OVCAR-4 ovarian = tested on: OVCAR-4 ovarian
SK-OV-3 ovarian = tested on: SK-OV-3 ovarian
IGROV1 ovarian = tested on: IGROV1 ovarian
OVCAR-3 ovarian = tested on: OVCAR-3 ovarian
HS 578T breast = tested on: HS 578T breast
NCI/ADR-RES ovarian = tested on: NCI/ADR-RES ovarian

Measured: growth

CCOC(=O)[C@@H]1CSC(CC)=C(C(=O)O)N1
active: SR leukemia -11.1% | RPMI-8226 leukemia -32%
inactive: OVCAR-8 ovarian 101% | OVCAR-5 ovarian 107% | OVCAR-4 ovarian 117% | SK-OV-3 ovarian 69.1% | IGROV1 ovarian 109% | OVCAR-3 ovarian 128% | HS 578T breast 109% | NCI/ADR-RES ovarian 113%

O=C1NC(=O)C(Cc2ccc(OCc3ccc(-c4ccc(Cl)cc4Cl)cc3)cc2)S1 (configuration not stated)
inactive: SR leukemia 29.3% | RPMI-8226 leukemia 38.5% | OVCAR-8 ovarian 42.6% | OVCAR-5 ovarian 80.6% | OVCAR-4 ovarian 47.4% | SK-OV-3 ovarian 61.8% | IGROV1 ovarian 52.2% | OVCAR-3 ovarian 65.7% | HS 578T breast 65.1% | NCI/ADR-RES ovarian 22.7%

Nc1nc2ccccc2c2c(=O)c3cccc(Cl)c3sc12
inactive: SR leukemia 89% | RPMI-8226 leukemia 96.1% | OVCAR-8 ovarian 94% | OVCAR-5 ovarian 75% | OVCAR-4 ovarian 81.1% | SK-OV-3 ovarian 86.5% | IGROV1 ovarian 73.8% | OVCAR-3 ovarian 115% | HS 578T breast 101% | NCI/ADR-RES ovarian 93.1%

Cn1ccnc1C(=O)/C=C/c1ccc(C(=O)Nc2ccc(Cl)cc2)cc1
active: SR leukemia -8.67% | RPMI-8226 leukemia -8.46% | IGROV1 ovarian -22.4% | OVCAR-3 ovarian -12.8% | NCI/ADR-RES ovarian 5.79%
inactive: OVCAR-8 ovarian 14.3% | OVCAR-5 ovarian 12.6% | OVCAR-4 ovarian 18.1% | SK-OV-3 ovarian 42.2% | HS 578T breast 18.4%

CC(C)(C)[Si](C)(C)OC1[C@@H](CNC(=O)NC(=O)NC(N)=O)O[C@@H](n2cnc3c(NC(=O)Nc4ccccc4)ncnc32)[C@H]1O[Si](C)(C)C(C)(C)C (some centres not stated)
inactive: SR leukemia 40.8% | RPMI-8226 leukemia 69.1% | OVCAR-8 ovarian 23% | OVCAR-5 ovarian 96.1% | OVCAR-4 ovarian 66.7% | SK-OV-3 ovarian 65.4% | IGROV1 ovarian 78.4% | OVCAR-3 ovarian 68.4% | NCI/ADR-RES ovarian 85.3%

O=C(Nc1ccccc1)Nc1ncnc2c1ncn2-c1ccc(Cl)cc1
inactive: SR leukemia 74.1% | RPMI-8226 leukemia 100% | OVCAR-8 ovarian 83.7% | OVCAR-5 ovarian 74.5% | SK-OV-3 ovarian 75.4% | IGROV1 ovarian 78.5% | OVCAR-3 ovarian 99.5% | NCI/ADR-RES ovarian 74.6%
active: OVCAR-4 ovarian -29.6%

O=C(NCc1ccc(Cl)cc1Cl)C1CCC(=O)N1c1cccs1 (configuration not stated)
inactive: SR leukemia 91.8% | RPMI-8226 leukemia 95.5% | OVCAR-8 ovarian 93.5% | OVCAR-5 ovarian 91.2% | OVCAR-4 ovarian 97.5% | SK-OV-3 ovarian 89.6% | IGROV1 ovarian 92.4% | OVCAR-3 ovarian 108% | HS 578T breast 101% | NCI/ADR-RES ovarian 83.9%

COC1=CC(c2ccc[nH]2)=N/C1=C\c1[nH]c(C)c(CC(=O)NCc2ccccc2)c1C
active: SR leukemia -29.1% | NCI/ADR-RES ovarian -40.7%
inactive: RPMI-8226 leukemia 18.4% | OVCAR-8 ovarian 19.4% | OVCAR-5 ovarian 31.5% | OVCAR-4 ovarian 46.3% | SK-OV-3 ovarian 25.7% | IGROV1 ovarian 38.2% | OVCAR-3 ovarian 11.1%

O=C1Nc2ccc(C(=O)O)cc2/C1=N/c1nnc(Sc2ccccc2)s1
inactive: SR leukemia 87.8% | RPMI-8226 leukemia 99.1% | OVCAR-8 ovarian 98.8% | OVCAR-5 ovarian 113% | OVCAR-4 ovarian 111% | SK-OV-3 ovarian 109% | IGROV1 ovarian 99.7% | OVCAR-3 ovarian 105% | NCI/ADR-RES ovarian 110%

COc1ccccc1CNc1c2ccccc2nc2ccccc12
active: SR leukemia 9.9% | RPMI-8226 leukemia 8.12%
inactive: OVCAR-8 ovarian 31.9% | OVCAR-5 ovarian 49.8% | OVCAR-4 ovarian 42.2% | SK-OV-3 ovarian 61.4% | IGROV1 ovarian 26.3% | OVCAR-3 ovarian 54.3% | NCI/ADR-RES ovarian 34.8%

O=C(N/N=C/c1ccc(Cl)cc1)c1[nH]c2ccc(Cl)cc2c1-c1ccccc1
inactive: SR leukemia 52.2% | OVCAR-8 ovarian 28.8% | OVCAR-5 ovarian 51.5% | OVCAR-4 ovarian 41.4% | IGROV1 ovarian 17.3%
active: RPMI-8226 leukemia -3.56% | SK-OV-3 ovarian -1.75% | OVCAR-3 ovarian -13.4% | NCI/ADR-RES ovarian 1.79%

O=C(/C=C/c1ccccc1)Nc1ncc(Cc2ccccc2Cl)s1
active: OVCAR-3 ovarian -24.2% | NCI/ADR-RES ovarian 9.49%
inactive: SR leukemia 17.9% | RPMI-8226 leukemia 25.4% | OVCAR-8 ovarian 39.5% | OVCAR-5 ovarian 44% | OVCAR-4 ovarian 70.2% | SK-OV-3 ovarian 44.4% | HS 578T breast 28.2%

COc1ccc(C(=O)Nc2cccc(-c3cc(=O)c4c(OC)c(OC)c(OC)cc4o3)c2)cc1
inactive: SR leukemia 28.6% | RPMI-8226 leukemia 18.8% | OVCAR-8 ovarian 57.9% | OVCAR-5 ovarian 95.6% | OVCAR-4 ovarian 62% | SK-OV-3 ovarian 108% | IGROV1 ovarian 53.9% | OVCAR-3 ovarian 66.8% | NCI/ADR-RES ovarian 60.2%
